{
  "source": "PubChem BioAssay AID1347423",
  "about": "(Functional Genomics Laboratory (NCATS/FGL), 2020)",
  "note": "Screen size: about 52,000 sequences; about 210 (0.4%) were called active.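 How the source made its calls: active means gene whose silencing raises cell survival under the drug, median off-target-corrected z-score across its silencing RNAs 2 or more; inactive means the rest.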 Only a selection was taken, and actives are over-represented in it overall.",
  "data": [
    {"assay": "Resistance to Poly (ADP-Ribose) Polymerase inhibitor: Gene Identification via Genome-wide siRNA Screen", "conditions": "mouse BRCA2 R2336H ES cells, olaparib, CellTiter-Glo viability; active compounds read high", "source_text": "The role of Poly (ADP-Ribose) Polymerase (PARP) proteins in DNA repair has been elegantly utilized for the synthetic lethality-based treatment of BRCA-deficient tumors by PARP inhibitors. PARP inhibitors are now being used for treatment of BRCA-deficient breast and ovarian cancers. […] While several mechanisms of drug resistance have been identified, majority of these tumors develop drug resistance due to unknown causes. To identified novel regulators of chemo-resistance in BRCA2-mutated cells, we performed a genome wide siRNA library screen. We have found ES cells expressing a hypomorphic allele of BRCA2 to be hypersensitive to PAPP inhibitors (such as olaparib). We used ES cells expressing a mutant allele of BRCA2 that has a single amino acid substitution at position 2336 (arginine to histidine, R2336H). The screen was conducted using an Ambion (Thermo) Silencer Mouse Genome siRNA collection. The library targets 17,575 mouse genes with 3 siRNAs per gene. TET2 (E130014J05Rik) was identified as a top candidate.\nTransfections were performed in 384 well plates (Corning 3707). Plates were coated with 0.1% gelatin in H2O overnight at ambient temperature. Gelatin solution was aspirated (BioTek EL406) and siRNAs were printed using a Bravo VPrep liquid handler integrated within a BioCel automation platform (Agilent). Cell viability was measured using CellTiter Glo (Promega). For transfections, […] of serum free media containing Lipofectamine RNAiMax […] was added to wells containing siRNA (0.8pmol). Lipid and siRNA were allowed to complex for 45 min at ambient temperature before addition of 1000 cells in DMEM, 30% FBS to yield final transfection mixtures containing 20 nM siRNA in DMEM, 15% FBS. PARPi (olaparib, AZD2281) was added 48 h post-transfection (500 nM) and viability (CellTiter Glo, Promega) was assayed 72 h later on a PerkinElmer Envision 2104 Multilabel plate reader. Ambion Silencer Select Negative Control #2 was incorporated on all screening plates (16 wells) and the median negative control value on each plate was used for normalization. An siRNA targeting Trp53 was used as a positive control. This control yielded a median protective effect of ~1.9 fold versus negative control throughout the screen. The median absolute deviation (MAD) based z-score was calculated for each siRNA. Genes were then ranked by taking the median value for all siRNAs tested against a given gene. Scores were also adjusted for seed-based off-target effects to help deprioritize likely false positives.", "values": [
      {"sequence": "GGAGUUGAAGUUUGUGACATT against Acpp", "z-score": "2.3 (active)"},
      {"sequence": "GCAAGAGUCUGCUACGACATT against Opn1sw", "z-score": "0.0796 (inactive)"},
      {"sequence": "GCGGAUUUAGUGGCUGGCUTT against Opn5", "z-score": "-2.04 (inactive)"},
      {"sequence": "GGGAUACCAUGGGAAUAGUTT against Vps52", "z-score": "0.468 (inactive)"},
      {"sequence": "CGAAGUUCAUUCCUGUCUATT against Myf6", "z-score": "-0.688 (inactive)"},
      {"sequence": "GGGUCCAUUGUCAAUGUCUTT against Cbr2", "z-score": "-0.721 (inactive)"},
      {"sequence": "GGAAACUUCUGCACUUGGGTT against 4930474M22Rik", "z-score": "1.02 (inactive)"},
      {"sequence": "GCAGCUGGCUGCUUUCACATT against AV028368", "z-score": "-0.955 (inactive)"},
      {"sequence": "GCACAGUGGAUGCAAUCAGTT against Btbd1", "z-score": "0.346 (inactive)"},
      {"sequence": "GGGACUGUAAUGUUGACACTT against Olfr560", "z-score": "0.851 (inactive)"},
      {"sequence": "GGGAGAAUUACCAAGAUCUTT against Elac1", "z-score": "2.5 (inactive)"},
      {"sequence": "GGGCUAUGUGCUCUUUUGUTT against Edg6", "z-score": "0.487 (inactive)"},
      {"sequence": "GCUGUUGGUUUCUACUCACTT against Adam21", "z-score": "1.43 (active)"},
      {"sequence": "CCUGUUUACAAGGAAUUGATT against Itgb1", "z-score": "0.411 (inactive)"},
      {"sequence": "GCAUCCUACGCAUUAAAUCTT against Olfr146", "z-score": "-0.12 (inactive)"},
      {"sequence": "GGACUUUUGGAUAACUUAGTT against 1200008A14Rik", "z-score": "-0.788 (inactive)"},
      {"sequence": "CCUCUAGUAAAGAAAUAGATT against 2610019N13Rik", "z-score": "-2.5 (inactive)"},
      {"sequence": "GCAGGGACCGUCUAUAACUTT against Ptprb", "z-score": "-0.654 (inactive)"},
      {"sequence": "GCUCUCACACCCUUAUGUATT against Sdfr1", "z-score": "-1.45 (inactive)"},
      {"sequence": "CCAAUCUCUACCGUCUCCUTT against Camp", "z-score": "-0.0705 (inactive)"},
      {"sequence": "GCUGAAACCUCAUGAGGAGTT against Ptpn9", "z-score": "3.06 (active)"},
      {"sequence": "GCUUGUGAUCGACUCUGCATT against Centb5", "z-score": "0.0161 (inactive)"},
      {"sequence": "CCCUAAUAGAACUAAUGAATT against Kpnb1", "z-score": "-3.47 (inactive)"},
      {"sequence": "GGAGAAAAGGAUGUUGUUATT against 2310005P05Rik", "z-score": "2.57 (inactive)"},
      {"sequence": "CCUGAUAUAUGACUUUGGCTT against Ntf5", "z-score": "-0.0586 (inactive)"},
      {"sequence": "CCGGCAACAUGCGUGAAUUTT against Trpv4", "z-score": "-0.769 (inactive)"},
      {"sequence": "GGAAGAGAGGACCAUGAAGTT against Usp18", "z-score": "2.69 (active)"},
      {"sequence": "GGACUUUUAUUUUGUUAGCTT against Pacsin2", "z-score": "3.01 (active)"},
      {"sequence": "GCAACACAUUUGAACCACUTT against Usp15", "z-score": "2.9 (active)"},
      {"sequence": "GGAAAGUGUCACCAAGUUCTT against B230359F08Rik", "z-score": "-0.0496 (inactive)"},
      {"sequence": "GCUUCCUCUACAUCCUGCUTT against Kcnk15", "z-score": "2.57 (active)"},
      {"sequence": "GGAACAUUACCAUCAAGCUTT against Eif2s3x", "z-score": "-2.52 (inactive)"},
      {"sequence": "CGAUGAUUCCAAGUUUGGCTT against Pinx1", "z-score": "-0.772 (inactive)"},
      {"sequence": "GCCCUAGAUCAGGAGAUCATT against Rps17", "z-score": "-2.58 (inactive)"},
      {"sequence": "CCAAGCAACACCACUCAUCTT against Centb2", "z-score": "-0.144 (inactive)"},
      {"sequence": "GGACACUUAGCAGCAAAGGTT against Lsm7", "z-score": "-1.42 (inactive)"},
      {"sequence": "GGAGGAUACCUUCUUCUACTT against Mta3", "z-score": "0.46 (inactive)"},
      {"sequence": "GGAUGAGCUCAAGAAGUCCTT against Snrpa", "z-score": "-1.3 (inactive)"},
      {"sequence": "GGUGAAAGUGAGAAGGAAGTT against 6720460F02Rik", "z-score": "-0.247 (inactive)"},
      {"sequence": "CCGCAUGACACGACAUGUATT against BC034097", "z-score": "2.56 (active)"},
      {"sequence": "GGAAUUGUACAAAUGACCUTT against Adam29", "z-score": "-0.0465 (active)"},
      {"sequence": "GGCGAAGGUGUAGAAUCUCTT against A830094I09Rik", "z-score": "2.23 (active)"},
      {"sequence": "GGUGAUAACUCCCUAGUAGTT against Rai12", "z-score": "-1.43 (inactive)"},
      {"sequence": "GGUUGUGGAACUAGAAUAUTT against Wdr12", "z-score": "-1.25 (inactive)"},
      {"sequence": "GGUGUCUGUCAUGACCAUGTT against Tie1", "z-score": "2.02 (inactive)"},
      {"sequence": "GGUGUUCCUGUCUUUCAUGTT against Chordc1", "z-score": "-1.35 (inactive)"},
      {"sequence": "GCAGAAUGGUAAAUCCGAUTT against Mc5r", "z-score": "1.96 (inactive)"},
      {"sequence": "AUGUGAUAGUGCCCAGCCUTT against Olfr884", "z-score": "1.48 (inactive)"},
      {"sequence": "CCUGAAAAAAUUUAUCGCCTT against Rnf3", "z-score": "-0.169 (inactive)"},
      {"sequence": "GGUGCAGUUUAAGAGAGAATT against C630016B22Rik", "z-score": "0.153 (inactive)"},
      {"sequence": "GCAUUCGGCUGAGAAGAUGTT against Foxb2", "z-score": "-1.8 (inactive)"},
      {"sequence": "CGAGAUCACGAGAUCGGUUTT against Prdm4", "z-score": "2.21 (inactive)"},
      {"sequence": "CCAAUUCUCGAAUCAUUGCTT against Olfr561", "z-score": "-0.382 (inactive)"},
      {"sequence": "GCCAACUCAGUUUUGAAUGTT against 4930404J24Rik", "z-score": "-0.142 (inactive)"},
      {"sequence": "GCCCAAACUCAAGCAAGUCTT against Trpm3", "z-score": "-2.79 (inactive)"},
      {"sequence": "CCACGUGUUUGCAUUCAAATT against Gdd1", "z-score": "0.222 (inactive)"},
      {"sequence": "UUGUCCUGGUCUCCUAUGCTT against Olfr141", "z-score": "-1.98 (inactive)"},
      {"sequence": "GGUUUGAGCUCUUUAUUUUTT against Cyp2j13", "z-score": "0.00818 (inactive)"},
      {"sequence": "CGAGGUGACCUACAAGAUUTT against AI481750", "z-score": "0.982 (inactive)"},
      {"sequence": "CCUAUCUUUACCACAUAGATT against 9030624J02Rik", "z-score": "-0.939 (inactive)"},
      {"sequence": "GGUAGAGGUUAAGACGAUCTT against C330023D02Rik", "z-score": "-0.997 (inactive)"},
      {"sequence": "CCCACUAAGAAACAAUCUATT against Gp1ba", "z-score": "0.484 (inactive)"},
      {"sequence": "GGUUUUCUUAAAAUAGGAGTT against Tat", "z-score": "3.69 (active)"},
      {"sequence": "GGAGAUGCUGGACUGCUUUTT against Htr1b", "z-score": "-0.751 (active)"},
      {"sequence": "GCAAGUCCUACAAUACAACTT against Tk1", "z-score": "-0.837 (inactive)"},
      {"sequence": "GGAACAUGAAGCCUUUUACTT against Asb16", "z-score": "3.12 (active)"},
      {"sequence": "GGUCUUAGAAGAUUUUUCUTT against Adam21", "z-score": "2.43 (active)"},
      {"sequence": "GGGAUGCUUUUGGCCCAAATT against 1110008J03Rik", "z-score": "-0.285 (inactive)"}
    ]}
  ]
}
